Screening results: PubChem BioAssay, several laboratories
Bead autofluor – compound fluorescence in toxin protease inhibitor counterscreen; 3.1% of 360,000 active; fluorescence intensity (test concentration not listed); compound autofluorescence counterscreen, microsphere flow cytometry; hits give high values; in the data active means fluorescence intensity above about 16000; inconclusive means no clear call, values can overlap the other calls
BoNT-A LC inh2 – BoNT/A light chain protease inhibitors, primary screen, biochemical, flow cytometry, MLPCN library | Botulinum neurotoxin type A light chain protease (Clostridium botulinum A str. ATCC 3502) | 0.17% of 360,000 active | inhibition, % at 10 µM | multiplex microsphere protease substrate cleavage | AID 588499, 2011; further: plate controls were buffer without enzyme for full effect and enzyme alone for no effect
Vc quorum ag-1 – inducers of Vibrio cholerae quorum light production without autoinducers, primary screen, BH1578 luxS cqsA deficient, single point | V. cholerae BH1578 lux reporter, luminescence, 6 h | activation, % at 18.7 µM | 0.16% of 350,000 active; in the data active means activation mostly above about 9.7%, no sharp cut-off; inconclusive means no clear call, values can overlap the other calls; inactive means mostly below about 3.7%
Anthrax LF prot – Bacillus anthracis LF protease inhibitors, primary screen, biochemical, multiplex microsphere, MLPCN library | 0.12% of 360,000 active | Lethal factor (Bacillus anthracis), P15917 | inhibition, % at 10 µM | multiplex microsphere protease cleavage assay; further: plate controls were buffer without enzyme for full effect and enzyme alone for no effect
Target sequence (P15917 whole entry, looked up): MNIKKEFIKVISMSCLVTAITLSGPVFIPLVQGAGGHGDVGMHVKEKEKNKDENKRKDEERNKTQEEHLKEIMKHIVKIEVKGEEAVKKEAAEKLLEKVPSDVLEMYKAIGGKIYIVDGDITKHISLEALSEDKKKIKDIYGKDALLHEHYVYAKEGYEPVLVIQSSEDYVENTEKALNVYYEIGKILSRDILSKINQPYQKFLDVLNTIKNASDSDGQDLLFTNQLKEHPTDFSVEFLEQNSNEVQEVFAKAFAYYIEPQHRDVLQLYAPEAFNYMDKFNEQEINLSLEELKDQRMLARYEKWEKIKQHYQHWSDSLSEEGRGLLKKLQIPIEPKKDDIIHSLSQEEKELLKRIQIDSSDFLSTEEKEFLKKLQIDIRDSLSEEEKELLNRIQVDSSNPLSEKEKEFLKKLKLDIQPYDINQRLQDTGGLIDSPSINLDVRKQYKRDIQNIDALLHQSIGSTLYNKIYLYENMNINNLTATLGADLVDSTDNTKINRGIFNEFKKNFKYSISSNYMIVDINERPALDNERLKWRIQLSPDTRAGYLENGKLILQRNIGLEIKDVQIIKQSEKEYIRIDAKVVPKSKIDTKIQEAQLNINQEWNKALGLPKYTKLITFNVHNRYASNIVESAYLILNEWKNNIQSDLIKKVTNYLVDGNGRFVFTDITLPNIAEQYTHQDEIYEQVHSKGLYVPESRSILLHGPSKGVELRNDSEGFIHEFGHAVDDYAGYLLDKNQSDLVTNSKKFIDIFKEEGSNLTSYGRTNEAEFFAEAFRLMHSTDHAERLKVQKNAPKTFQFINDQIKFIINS
BoNT F protease – BoNT/F light chain protease inhibitors, primary screen, biochemical, flow cytometry, MLPCN library; Botulinum neurotoxin type F light chain protease (Clostridium botulinum); Multiplex microsphere protease cleavage assay; inhibition, % at 10 µM; 0.22% of 360,000 active; AID 588497, 2011; in the data active means inhibition above about 35%, passing the limit was not always enough; inconclusive means no clear call, values can overlap the other calls; further: plate controls were buffer without enzyme for full effect and enzyme alone for no effect
Vc quorum ag-2 – V. cholerae lux activation without autoinducers – BH1578 luxS cqsA deficient, cherry-pick, plate reader, dose response; activation, % at 50 µM; V. cholerae BH1578 lux reporter, luminescence, 6 h; 620 tested, under 10 active; shares compounds with Vc quorum ag-1; AID 602243, 2012; call rule not given here
HeLa tox – HeLa cell cytotoxicity, dose response, cytotoxicity control, 24 h, dry powder. HeLa viability, CellTiter-Glo ATP luminescence. activity change, negative = cytotoxicity, % at 35 µM. shares compounds with Vc quorum ag-1. 25 tested, under 10 active. AID 624140, 2012;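 active means signal drop with fitted half-maximal concentration at or below twice the highest valid dose; inconclusive means flat curve with 30 to 70% loss, or poor fit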
Numbers without * were called inactive; i = inactive; ? = inconclusive; nt = no result shown; + = active, no number. Only some compounds are listed: those with a hit (about 3.5% of all), similar ones and a draw of the others. Unless noted, no stated cut-off is given here; in the data, active means inhibition above about 30%; inconclusive means no clear call, values can overlap the other calls; inactive means below that.

SMILES	Bead autofluor	BoNT-A LC inh2	Vc quorum ag-1	Anthrax LF prot	BoNT F protease	Vc quorum ag-2	others
Cc1cc(C)n2cc(COc3ccc4ccccc4c3)nc2n1	2867	0.5	+	-0.7	-3.6	287.1
CC(C)C(C(=O)NCC1CCCO1)N(C(=O)CNS(=O)(=O)c1ccc(F)cc1)C1CCCCC1 (stereo not drawn)	5761	-0.3	-0.4	-0.7	-4.2	nt
CCOC(=O)C1=C(C)NC(=O)NC1c1ccsc1 (stereo not drawn)	3266	0.2	nt	-8.6	-2.9	nt
Cc1ccc(C(=O)OCC(=O)NCC(F)(F)F)cc1C	2144	-0.7	21.5	-0.5	-3.3	152.9
COC(=O)c1ccc(CN2C(=O)NC(CC(C)C)C2=O)cc1 (stereo not drawn)	4753	-1.4	-0.9	-11.3	-5.3	nt
O=C(O)c1ccc2nc(CO)[nH]c2c1	3875	0.2	i	-2.9	2.0	nt
Cc1cc(C(=O)CSc2nnc(-c3ccco3)o2)c(C)n1CC1COc2ccccc2O1 (stereo not drawn)	3550	-1.5	18.4	-5.8	0.3	1.2
NS(=O)(=O)c1cc(C(=O)OCC(=O)NC2CCCCCCC2)ccc1Cl	5723	-1.9	14.3	-1.8	-3.7	-0.1
Cc1noc(C)c1COc1ccccc1C(=O)NNC(=O)C(C)Oc1ccccc1F (stereo not drawn)	6121	1.4	i	2.5	5.1	nt
Cc1ccc2occ(C(c3nnnn3Cc3ccccc3)N3CCOCC3)c(=O)c2c1 (stereo not drawn)	?	0.1	25.0*	-1.7	-3.2	0.8
COc1ccc(C(=O)COC(=O)c2cccc(-n3cnnn3)c2)c(OC)c1	6390	-0.9	12.5	6.2	2.5	-0.1
O=C(CSC1=Nc2ccccc2C2CC=NN12)Nc1ccc(F)c(F)c1F (stereo not drawn)	2787	-0.1	-3.0	-7.1	3.5	nt
Cn1c(SCC2CCCO2)nnc1-c1cccc([N+](=O)[O-])c1 (stereo not drawn)	4356	-0.7	-0.3	4.7	-3.4	nt
O=C(COc1ccc(Cl)cc1Cl)Nc1ccc(CN2CCOCC2)cc1	5822	-0.9	-0.3	1.9	-1.0	nt
Cc1ccc(NC(=O)CN(C)C(=O)COC(=O)c2ccc(Cl)cc2O)cc1	9224	-2.3	-2.6	1.0	-7.1	nt
O=C(CCN1C(=O)c2ccccc2C1=O)N1CCN(C2c3ccccc3-c3ccccc32)CC1	4170	0.3	13.3	-4.3	0.5	2.4
O=C(Nc1ccnn1C1CCN(CCCc2ccccc2)CC1)c1cccc(F)c1	6315	-0.1	nt	-2.3	-1.5	nt
COc1cccc(S(=O)(=O)Nc2ccc(C(=O)N3CCN(C(=O)c4ccco4)CC3)cc2)c1	18332*	4.6	0.0	-8.6	4.8	nt
CCCn1nnnc1NCc1ccc(C(C)C)cc1	3627	-0.8	nt	-5.3	2.8	i	HeLa tox=5.6
CCCn1nnnc1NCc1ccccc1Cl	3728	-2.5	i	-5.4	-15.7	nt	HeLa tox=1.6
O=C(COC(=O)[C@H](Cc1c[nH]c2ccccc12)NC(=O)c1ccc(Cl)cc1)Nc1ccc2c(c1)OCO2	21349*	3.4	1.8	-3.3	1.9	-0.1
O=[N+]([O-])c1cc(-c2ccc(/C=N/n3cnnc3)o2)ccc1Cl	4175	2.1	-0.9	7.4	14.2	nt
Cc1ccc(CN2C(=O)CCC2C(=O)NCCN(CC(C)C)CC(C)C)cc1 (stereo not drawn)	2971	0.0	12.5	1.3	4.1	0.2
COc1ccc(-c2csc(C)n2)cc1	8707	0.7	-0.6	1.4	9.8	nt
CN(C)CCCNCCCNC(=O)/C(=N\O)c1ccccn1	22814*	?	i	0.1	-3.4	nt
CCC(C)NC(=O)CSc1nc2cc3c(cc2c(=O)n1Cc1ccco1)OCO3 (stereo not drawn)	3710	0.5	-1.7	-0.2	-3.9	nt
CCCCOC(=O)n1c(=O)oc2ccccc21	4888	0.4	230.5*	-0.3	-15.0	117.6
CC1CCN(C(=O)C2CCN(S(=O)(=O)c3cc(Cl)ccc3Cl)CC2)CC1	4658	-0.6	i	1.4	4.2	nt
CC(NC(=O)COC(=O)C1CCN(c2ccc(C(F)(F)F)cn2)CC1)c1ccc(F)cc1 (stereo not drawn)	3844	0.3	i	0.4	-1.1	nt
